Screening results from PubChem.
The sample as a whole holds a higher share of hits than the screen did.
Pf Dd2 inh: qHTS Primary assay for Inhibitors of Plasmodium falciparum Dd2 growth in vitro; P. falciparum Dd2 growth, SYBR Green, 72 h; Potency, µM (highest dose often 28.9 µM), inactives show top-dose activity, negative = inhibition, usual class: inhibitors; 120,000 compounds, 4.3% hits; active = well fitted inhibition curve with a large enough effect;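 note: plate controls were DMSO vehicle for no effect and reference drug for full effect; nearly all actives have a fitted effect of over 65% in size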
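Readout: SYBR Green fluorescence, 485 nm excitation, 535 nm emission, after ~16 h lysis at 37C. Before that, Dd2-infected red cells (2.5% hematocrit) grew 72 h with compound, 29 uM top final concentration.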
Starred values were filed as active, the others as inactive; [ ] = remark or other dose. Potency is the fitted concentration of half-maximal effect.

COc1ccc(-c2nc(CSCC(=O)N3CCN(c4cc(Cl)ccc4C)CC3)c(C)o2)cc1 was read as Pf Dd2 inh inactive.
Cc1ccccc1Nc1c(-c2ccc(O)cc2)nc2c(C)cccn12 was read as Pf Dd2 inh 11µM*.
For CN(C)c1cccc(-c2cnc3[nH]cc(CC(=O)NCc4cccnc4)c3c2)c1 the results were Pf Dd2 inh 8.9µM*.
Screening COc1cccc(-c2ccccc2NC(=O)C2CCN(Cc3cc(F)ccc3F)CC2)c1 returned Pf Dd2 inh -15%.
CCn1c(CN2CCC(C)CC2)nc2cc(NC(=O)c3cccc([N+](=O)[O-])c3)ccc21 was read as Pf Dd2 inh 6.3µM*.
For CNC(=O)[C@@H]1CN(C(=O)Cc2ccc(OC)c(Cl)c2)C[C@H]1COC the results were Pf Dd2 inh -17%.
`CCn1nc(C)c(CCC(=O)NC2CCCc3c2[nH]c2ccccc32)c1C` (stereo not drawn) gave Pf Dd2 inh -24%.
O=C(CC1N=C2c3ccccc3N=C(SCc3ccc(Cl)cc3)N2C1=O)NCc1cccs1 (stereo not drawn) was read as Pf Dd2 inh 92%.
For CCC(c1cccs1)N1C(=O)[C@H]2CN(S(=O)(=O)c3cn(C)cn3)C[C@H]2C1=O (stereo partly drawn) the results were Pf Dd2 inh inactive.
Screening CC(=O)Nc1cccc(-c2ccc(COc3ccc4c(cnn4CCC(=O)O)c3)cc2)c1 returned Pf Dd2 inh inactive.
For NCCCC(=O)N1CCCC2(Cc3ccccc3CN2C(=O)c2ccccc2)C1 (stereo not drawn) the results were Pf Dd2 inh 7%.
Screening Cc1c(C(=O)NC2CC(c3nnc(CO)n3C3CC3)C2)n(C)c2c(C)cccc12 (stereo not drawn) returned Pf Dd2 inh inactive.
Screening O=c1c(S(=O)(=O)c2ccc(Cl)cc2)cn(Cc2ccc(F)cc2)c2ccc(F)cc12 returned Pf Dd2 inh 11µM*.
Screening CC(C)c1ccc(S(=O)(=O)c2nnn3c2nc(N2CCOCC2)c2ccccc23)cc1 returned Pf Dd2 inh -29%.
For COc1ccc(C(=O)N2CCC(n3cc(-c4nc(C)no4)nn3)C2)cc1F (stereo not drawn) the results were Pf Dd2 inh inactive.
For COc1ccc(Cn2c(C3CCN(C(=O)c4ccc(OC)cc4)CC3)n[nH]c2=O)cc1 the results were Pf Dd2 inh -23%.
Screening COc1ccc(C(=O)NCC(c2ccc3c(c2)OCO3)N2CCOCC2)cc1 (stereo not drawn) returned Pf Dd2 inh 48%.
c1ccc(CN2Cc3[nH]cnc3C[C@H]2c2nc(-c3ccccc3)no2)cc1 was read as Pf Dd2 inh 13µM*.
For COc1ccccc1N1CCN(C(=O)C2N(C(C)C)C(=O)C23CCCC3)CC1 (stereo not drawn) the results were Pf Dd2 inh -3%.
O=C(NC1CCCN(c2cc(-c3ccccc3)[nH]n2)C1)c1cccc(Br)c1 (stereo not drawn) was read as Pf Dd2 inh -9%.
For O=S(=O)(c1cccs1)N1CCC(c2nc(CCOc3ccc(F)cc3)no2)C1 (stereo not drawn) the results were Pf Dd2 inh inactive.
Screening CN1C(=O)c2ccccc2Sc2ccc(NC(=O)N3CCN(c4cccc(Cl)c4)CC3)cc21 returned Pf Dd2 inh 13µM*.
COc1ccc(Cn2ccc3nc(C)c(C(=O)NCc4cccc(OC)c4)cc3c2=O)cc1 was read as Pf Dd2 inh -25%.
For Cc1oc(-c2ccc(C(F)(F)F)cc2)nc1CN(C)C(C)c1cccs1 (stereo not drawn) the results were Pf Dd2 inh -18%.
Screening COCCN1C(=O)CS(=O)C12CCN(S(=O)(=O)c1ccccc1)CC2 (stereo not drawn) returned Pf Dd2 inh 3%.
COCCn1c(C)cnc1CC1CCCN(C(=O)c2ccnn2C)C1 (stereo not drawn) was read as Pf Dd2 inh 8%.
For Cc1ccc(NC(=O)C2CCN(S(=O)(=O)c3ccc4[nH]c5c(c4c3)CCCCC5)CC2)cc1 the results were Pf Dd2 inh 11µM*.
Screening COc1ccc(Nc2c3c(nc4ccc(NC(=O)/C=C/c5cccc(OC)c5OC)cc24)CCCC3)cc1OC returned Pf Dd2 inh 4µM*.
Screening CCN(CC)c1ccc2cc(-c3nnc(-c4cccc(Cl)c4)o3)c(=O)oc2c1 returned Pf Dd2 inh -2%.
For Cc1nnc([C@@H]2CC(F)(F)CN2S(=O)(=O)c2cccnc2)o1 the results were Pf Dd2 inh inactive.
Screening COc1cc(OC)cc(-c2nc(C3CC(=O)N(c4ccc(OC)c(OC)c4)C3)no2)c1 (stereo not drawn) returned Pf Dd2 inh 53%.
CC(C)NC(=O)C[C@@H]1O[C@H](CNC[C@H]2O[C@@H](CC(=O)NC(C)C)[C@H](O)[C@@H]2O)[C@@H](O)[C@H]1O was read as Pf Dd2 inh 34%.
Screening Cc1ccc(-c2nnc(Nc3ccccc3)c3ccccc23)cc1S(=O)(=O)N1CCN(C)CC1 returned Pf Dd2 inh -11%.
Screening COc1ccc(C(=O)N2CCC3(CC2)NC(=O)N(c2ccccc2)N3)cn1 returned Pf Dd2 inh 0%.
Screening CCc1ccccc1NC(=O)N(C)CC1CCOCC1 returned Pf Dd2 inh -6%.
`Cc1ccc(NC(=O)Cn2nc3c(cc2=O)CCCCC3)c(C)c1` gave Pf Dd2 inh -4%.
For CC(C)(C)NC(=O)N1CCC2(CCC(=O)N(CC3CC3)CC2)CC1 the results were Pf Dd2 inh inactive.
For CC(C)(C)OC(=O)N1CCC(c2c(C(=O)N3CCC(c4ccccc4)C3)cnn2-c2cccc(Cl)c2)CC1 (stereo not drawn) the results were Pf Dd2 inh 3.5µM*.
For CCn1cc(S(=O)(=O)c2cc(C)cc(C)c2)c(=O)c2cc(F)c(N3CCCCC3)cc21 the results were Pf Dd2 inh -16%.
`CCCS(=O)(=O)N1CCC2(CC1)CC1C(=O)NCCN1C2` (stereo not drawn) gave Pf Dd2 inh 7%.
Cc1ccc(NC(=O)CN2C(=O)C3(SCC(=O)N3c3ccc(F)c(F)c3)c3ccccc32)c(C)c1 (stereo not drawn) was read as Pf Dd2 inh 14µM*.
`CS(=O)(=O)c1ccc2c(c1)nc1n2[C@@H](CNC2CCCCC2)COC1` gave Pf Dd2 inh -14%[44.1 µM].
For CC(C)(C)C(=O)Nc1cccc(-c2cn3cccnc3n2)c1 the results were Pf Dd2 inh -6%.
Screening CC1CCC(Nc2ncnc3onc(-c4ccc(Cl)cc4)c23)CC1 (stereo not drawn) returned Pf Dd2 inh 4.5µM*.
For c1ccc(N2CCN(Cc3cccn3-c3nnc(N4CCN(C5CCCCC5)CC4)s3)CC2)cc1 the results were Pf Dd2 inh -1%.
Cc1nc(-c2cn(C3CCCN(C(=O)c4ccccc4)C3)nn2)no1 (stereo not drawn) was read as Pf Dd2 inh -22%.
O=C(CCCc1ccccc1)NCC(=O)N1CCN(c2ccccn2)CC1 was read as Pf Dd2 inh inactive.
Screening CC(C)c1cc(C(=O)NCCc2noc(C3CCCO3)n2)nc2ncnn12 (stereo not drawn) returned Pf Dd2 inh 4%.
For COc1ccccc1-c1[nH]nc2ncc(C(=O)N3CCC(c4ccccc4)CC3)nc12 the results were Pf Dd2 inh 14µM*.
Screening CC(=O)Nc1ccc(CN2CCC3(CC2)CC(c2cccc(C(F)(F)F)c2)=NO3)cc1 returned Pf Dd2 inh 10µM*.
`CCC(CC)C(=O)NC[C@@H]1C=C(C)[C@H](Cc2nc3ccccc3n2C)C[C@H]1C(C)C` gave Pf Dd2 inh 11µM*.
For O=C(N[C@H]1CO[C@H]2[C@@H]1OC[C@@H]2n1nnnc1Oc1ccc(-n2ccnc2)cc1)C1CCCCC1 the results were Pf Dd2 inh -21%.
For O=C(CN1CC2CC(C1)[C@H]1CCCC(=O)N1C2)NCc1ccc(F)cc1F (stereo partly drawn) the results were Pf Dd2 inh -17%.
For O=C(c1cccnc1)N1CCC(c2noc(-c3cnccn3)n2)C1 (stereo not drawn) the results were Pf Dd2 inh 72%[5.79 µM].
For Cc1ccc(S(=O)(=O)NC[C@H]2OC[C@@H](NC3CCN(C)CC3)[C@@H]2O)cc1 the results were Pf Dd2 inh 17%[44.1 µM].
For Cc1cccc(OCC(=O)Nc2c(C(=O)N3CCN(c4ccccc4F)CC3)oc3ccccc23)c1 the results were Pf Dd2 inh -20%.
Screening O=C(Nc1ccc(Cl)cc1Cl)c1cnn2c1CN(C(=O)c1cccnc1)CC2 returned Pf Dd2 inh -3%.
Screening Cc1nc(-c2cn(C3CCCN(C(=O)c4cccc(OC(F)(F)F)c4)C3)nn2)no1 (stereo not drawn) returned Pf Dd2 inh inactive.
COCCN(CCOC)CC[C@@H]1CC[C@H](O)[C@@H](C(=O)Nc2ccccc2)O1 was read as Pf Dd2 inh 16µM*.
`COCC(=O)N1CC[C@H](n2nnc(C(N)=O)c2C(N)=O)C[C@H]1C(=O)N[C@H](Cc1c[nH]c2ccccc12)C(N)=O` gave Pf Dd2 inh 30%.
